Holding throughout (assay): DAPPL (digital affinity profiling via proximity ligation, sequencing); 10 mM Tris-HCl pH 7.5, 50 mM NaCl, 1 mM DTT, 4% glycerol, room temperature, 30 min; GST-TFs on glutathione beads, 16-mer random dsDNA library, 0.1% formaldehyde crosslink after washing; high values mean tight binding
Assay [1] addresses T1, FEV (Homo sapiens, UniProt Q99581 1-238).
T1 sequence: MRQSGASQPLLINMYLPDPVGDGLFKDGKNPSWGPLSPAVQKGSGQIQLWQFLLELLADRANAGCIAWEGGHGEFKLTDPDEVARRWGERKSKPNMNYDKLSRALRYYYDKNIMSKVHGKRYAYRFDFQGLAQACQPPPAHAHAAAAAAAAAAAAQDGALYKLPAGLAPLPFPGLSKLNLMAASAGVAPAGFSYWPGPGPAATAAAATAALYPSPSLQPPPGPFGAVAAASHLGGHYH
To be noted: protein: recombinant; tags: N-terminal GST; dsDNA, one strand shown. The essentials:
(§1)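 Binding signal is defined as a hexamer's read frequency for one factor over its frequency for the tag-only sample. To obtain reads, GST-fused human transcription factors were expressed in yeast, captured on glutathione beads, barcoded with DNA and pooled with that sample. Pools met 200 nmole of a 16-mer random double-stranded DNA library in Tris/NaCl/DTT/glycerol buffer for 30 min at room temperature before washing, 0.1% formaldehyde crosslinking, proximity ligation (BsaI/T4 ligase, 1 h, 37 °C), PCR and Illumina NextSeq500 sequencing.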

Assay [2] concerns the target ETV5 (Homo sapiens, UniProt P41161 1-510). To be noted: protein: recombinant; tags: N-terminal GST; dsDNA, one strand shown. The essentials: as §1
Assay [3] addresses HSF1 (Homo sapiens, UniProt Q00613 1-529). The note with it: protein: recombinant; tags: N-terminal GST; chain copies: 3; dsDNA, one strand shown. Summed up:
as §1

For assay [4], the target named is T2, SPIC (Homo sapiens, UniProt Q8N5J4 1-248).
T2 sequence: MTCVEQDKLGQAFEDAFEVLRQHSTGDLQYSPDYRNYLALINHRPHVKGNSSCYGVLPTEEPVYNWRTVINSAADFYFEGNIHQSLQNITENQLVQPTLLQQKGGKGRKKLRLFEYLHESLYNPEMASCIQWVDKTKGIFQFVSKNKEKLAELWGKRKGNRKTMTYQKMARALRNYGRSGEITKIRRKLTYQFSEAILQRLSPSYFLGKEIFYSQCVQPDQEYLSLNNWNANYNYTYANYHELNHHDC
The note with it: protein: recombinant; tags: N-terminal GST; dsDNA, one strand shown. The essentials:
as §1

Assay [5] deals with ELF4 (Homo sapiens, UniProt Q99607 1-663). To be noted: protein: recombinant; tags: N-terminal GST; dsDNA, one strand shown. Summed up: as §1
Assay [6] concerns the target T3, ELK4 (Homo sapiens, UniProt P28324-2 1-405).
T3 sequence: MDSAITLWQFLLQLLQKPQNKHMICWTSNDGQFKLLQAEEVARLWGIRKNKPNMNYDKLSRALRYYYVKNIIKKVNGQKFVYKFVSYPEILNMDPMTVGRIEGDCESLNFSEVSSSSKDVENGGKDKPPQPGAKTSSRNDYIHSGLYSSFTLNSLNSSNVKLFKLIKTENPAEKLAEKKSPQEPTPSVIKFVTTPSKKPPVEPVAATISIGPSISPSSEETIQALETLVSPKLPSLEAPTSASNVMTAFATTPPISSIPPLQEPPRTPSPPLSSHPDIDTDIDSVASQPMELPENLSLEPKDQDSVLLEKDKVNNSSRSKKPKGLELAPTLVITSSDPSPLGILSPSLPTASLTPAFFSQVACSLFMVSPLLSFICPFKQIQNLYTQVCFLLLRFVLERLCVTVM
The note with it: protein: recombinant; tags: N-terminal GST; dsDNA, one strand shown. The essentials:
as §1

Assay [7] addresses T4, ETV2 (Homo sapiens, UniProt O00321 1-342).
T4 sequence: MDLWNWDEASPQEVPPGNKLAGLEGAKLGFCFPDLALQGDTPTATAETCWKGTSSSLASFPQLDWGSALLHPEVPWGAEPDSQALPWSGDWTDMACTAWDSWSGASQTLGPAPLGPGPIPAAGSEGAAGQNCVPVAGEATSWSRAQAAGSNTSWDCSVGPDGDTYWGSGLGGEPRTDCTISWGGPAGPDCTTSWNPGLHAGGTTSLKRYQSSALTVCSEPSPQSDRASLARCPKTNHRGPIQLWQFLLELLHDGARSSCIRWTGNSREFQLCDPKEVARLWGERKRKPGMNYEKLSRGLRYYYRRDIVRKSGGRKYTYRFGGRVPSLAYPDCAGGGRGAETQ
The note with it: protein: recombinant; tags: N-terminal GST; dsDNA, one strand shown. Summed up:
as §1

For assay [8], the target named is T5, ELF3 (Homo sapiens, UniProt P78545 1-371).
T5 sequence: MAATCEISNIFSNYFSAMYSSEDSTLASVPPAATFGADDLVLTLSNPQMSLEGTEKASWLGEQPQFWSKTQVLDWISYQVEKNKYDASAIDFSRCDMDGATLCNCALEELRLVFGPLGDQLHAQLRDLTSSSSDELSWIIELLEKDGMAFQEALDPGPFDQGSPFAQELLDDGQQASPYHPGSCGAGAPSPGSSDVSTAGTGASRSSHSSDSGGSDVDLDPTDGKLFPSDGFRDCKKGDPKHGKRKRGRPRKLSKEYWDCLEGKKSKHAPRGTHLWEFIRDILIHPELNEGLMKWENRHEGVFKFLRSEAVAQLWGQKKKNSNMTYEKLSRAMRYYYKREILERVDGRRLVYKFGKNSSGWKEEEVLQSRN
The note with it: protein: recombinant; tags: N-terminal GST; dsDNA, one strand shown. The essentials: as §1

For assay [9], the target named is CRX (Homo sapiens, UniProt O43186 1-299). The note with it: protein: recombinant; tags: N-terminal GST; dsDNA, one strand shown. The essentials: as §1
For assay [10], the target named is ETV1 (Homo sapiens, UniProt P50549 1-477). To be noted: protein: recombinant; tags: N-terminal GST; dsDNA, one strand shown. The essentials: as §1
For assay [11], the target named is T6, ERF (Homo sapiens, UniProt P50548 1-548).
T6 sequence: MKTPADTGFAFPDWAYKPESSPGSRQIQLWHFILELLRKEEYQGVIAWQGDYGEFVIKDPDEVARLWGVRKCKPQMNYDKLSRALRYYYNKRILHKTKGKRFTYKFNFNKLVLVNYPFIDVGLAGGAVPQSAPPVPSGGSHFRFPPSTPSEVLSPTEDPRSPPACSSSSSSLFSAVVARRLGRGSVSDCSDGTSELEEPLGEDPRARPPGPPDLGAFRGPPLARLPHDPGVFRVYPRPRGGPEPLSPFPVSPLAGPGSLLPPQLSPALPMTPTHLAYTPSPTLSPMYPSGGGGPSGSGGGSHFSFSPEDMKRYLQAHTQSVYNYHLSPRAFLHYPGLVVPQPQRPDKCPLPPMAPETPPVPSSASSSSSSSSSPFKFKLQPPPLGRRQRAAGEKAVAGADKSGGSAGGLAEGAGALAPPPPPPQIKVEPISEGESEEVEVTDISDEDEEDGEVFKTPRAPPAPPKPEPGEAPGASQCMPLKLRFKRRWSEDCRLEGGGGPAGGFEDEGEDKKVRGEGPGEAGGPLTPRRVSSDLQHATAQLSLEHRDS
To be noted: protein: recombinant; tags: N-terminal GST; dsDNA, one strand shown. The essentials:
as §1

Assay [12] deals with T7, ETV3L (Homo sapiens, UniProt Q6ZN32 1-361).
T7 sequence: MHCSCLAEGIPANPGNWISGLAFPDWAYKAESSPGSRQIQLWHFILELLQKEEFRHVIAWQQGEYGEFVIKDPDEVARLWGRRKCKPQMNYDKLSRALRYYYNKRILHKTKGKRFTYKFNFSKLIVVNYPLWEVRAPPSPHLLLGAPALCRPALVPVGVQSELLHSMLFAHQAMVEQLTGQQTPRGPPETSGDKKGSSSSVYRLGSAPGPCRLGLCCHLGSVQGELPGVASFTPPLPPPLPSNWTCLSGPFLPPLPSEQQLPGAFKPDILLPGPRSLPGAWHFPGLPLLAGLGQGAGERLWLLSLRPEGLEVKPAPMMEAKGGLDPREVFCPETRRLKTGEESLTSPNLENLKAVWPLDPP
The note with it: protein: recombinant; tags: N-terminal GST; dsDNA, one strand shown. Summed up:
as §1

In assay [13] the target is T8, ETS2 (Homo sapiens, UniProt P15036 1-469).
T8 sequence: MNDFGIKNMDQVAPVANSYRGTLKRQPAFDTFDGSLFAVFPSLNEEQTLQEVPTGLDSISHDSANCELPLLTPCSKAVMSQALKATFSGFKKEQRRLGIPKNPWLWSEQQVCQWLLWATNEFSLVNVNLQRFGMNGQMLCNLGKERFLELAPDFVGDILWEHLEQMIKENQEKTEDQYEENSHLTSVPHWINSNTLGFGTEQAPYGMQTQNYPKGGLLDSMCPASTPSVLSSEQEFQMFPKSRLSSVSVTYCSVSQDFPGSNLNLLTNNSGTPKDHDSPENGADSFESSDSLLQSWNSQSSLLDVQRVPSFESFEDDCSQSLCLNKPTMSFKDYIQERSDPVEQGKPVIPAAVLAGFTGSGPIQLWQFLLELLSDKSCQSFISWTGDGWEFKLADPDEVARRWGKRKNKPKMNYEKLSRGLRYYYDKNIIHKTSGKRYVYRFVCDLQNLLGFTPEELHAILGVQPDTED
The note with it: protein: recombinant; tags: N-terminal GST; dsDNA, one strand shown. The essentials: as §1

Assay [14] deals with T9, SPDEF (Homo sapiens, UniProt O95238 1-335).
T9 sequence: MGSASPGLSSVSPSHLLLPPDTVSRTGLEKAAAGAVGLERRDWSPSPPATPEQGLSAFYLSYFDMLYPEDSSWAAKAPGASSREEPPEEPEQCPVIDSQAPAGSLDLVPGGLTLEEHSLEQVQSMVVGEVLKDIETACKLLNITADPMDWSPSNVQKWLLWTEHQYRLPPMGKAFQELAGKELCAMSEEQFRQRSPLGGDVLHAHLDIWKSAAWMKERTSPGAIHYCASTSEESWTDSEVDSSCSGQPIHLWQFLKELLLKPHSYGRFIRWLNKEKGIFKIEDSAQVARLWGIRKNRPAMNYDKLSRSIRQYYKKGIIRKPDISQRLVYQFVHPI
The note with it: protein: recombinant; tags: N-terminal GST; dsDNA, one strand shown. The essentials: as §1

For assay [15], the target named is T10, ETV7 (Homo sapiens, UniProt Q9Y603 1-341).
T10 sequence: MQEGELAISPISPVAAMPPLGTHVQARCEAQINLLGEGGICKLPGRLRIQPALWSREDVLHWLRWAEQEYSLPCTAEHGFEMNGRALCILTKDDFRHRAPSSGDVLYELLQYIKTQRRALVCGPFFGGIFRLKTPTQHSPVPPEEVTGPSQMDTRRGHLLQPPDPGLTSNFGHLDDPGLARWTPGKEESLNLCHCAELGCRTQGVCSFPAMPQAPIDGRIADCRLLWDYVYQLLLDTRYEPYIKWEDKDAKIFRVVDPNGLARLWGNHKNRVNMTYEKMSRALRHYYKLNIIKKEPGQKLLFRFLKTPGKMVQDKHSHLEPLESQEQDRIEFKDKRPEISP
To be noted: protein: recombinant; tags: N-terminal GST; dsDNA, one strand shown. Summed up: as §1

For assay [16], the target named is T11, ELF5 (Homo sapiens, UniProt Q9UKW6-2 1-255).
T11 sequence: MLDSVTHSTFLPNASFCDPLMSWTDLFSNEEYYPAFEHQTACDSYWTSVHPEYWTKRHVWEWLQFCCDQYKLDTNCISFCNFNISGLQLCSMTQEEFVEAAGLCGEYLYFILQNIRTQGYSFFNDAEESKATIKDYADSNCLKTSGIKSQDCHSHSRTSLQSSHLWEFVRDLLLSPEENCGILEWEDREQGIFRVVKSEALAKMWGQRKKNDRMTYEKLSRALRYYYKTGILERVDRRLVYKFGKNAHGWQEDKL
To be noted: protein: recombinant; tags: N-terminal GST; dsDNA, one strand shown. The essentials:
as §1

In assay [17] the target is T12, ETV3 (Homo sapiens, UniProt P41162-2 1-143).
T12 sequence: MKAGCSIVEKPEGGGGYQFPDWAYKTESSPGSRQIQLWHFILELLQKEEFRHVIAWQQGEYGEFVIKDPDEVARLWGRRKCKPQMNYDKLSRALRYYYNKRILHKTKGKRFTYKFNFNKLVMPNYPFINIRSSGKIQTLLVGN
To be noted: protein: recombinant; tags: N-terminal GST; dsDNA, one strand shown. Summed up: as §1

Assay [18] concerns the target ETV6 (Homo sapiens, UniProt P41212 1-452). To be noted: protein: recombinant; tags: N-terminal GST; dsDNA, one strand shown. Summed up: as §1

Sequence of HSF1 (Q00613 whole entry): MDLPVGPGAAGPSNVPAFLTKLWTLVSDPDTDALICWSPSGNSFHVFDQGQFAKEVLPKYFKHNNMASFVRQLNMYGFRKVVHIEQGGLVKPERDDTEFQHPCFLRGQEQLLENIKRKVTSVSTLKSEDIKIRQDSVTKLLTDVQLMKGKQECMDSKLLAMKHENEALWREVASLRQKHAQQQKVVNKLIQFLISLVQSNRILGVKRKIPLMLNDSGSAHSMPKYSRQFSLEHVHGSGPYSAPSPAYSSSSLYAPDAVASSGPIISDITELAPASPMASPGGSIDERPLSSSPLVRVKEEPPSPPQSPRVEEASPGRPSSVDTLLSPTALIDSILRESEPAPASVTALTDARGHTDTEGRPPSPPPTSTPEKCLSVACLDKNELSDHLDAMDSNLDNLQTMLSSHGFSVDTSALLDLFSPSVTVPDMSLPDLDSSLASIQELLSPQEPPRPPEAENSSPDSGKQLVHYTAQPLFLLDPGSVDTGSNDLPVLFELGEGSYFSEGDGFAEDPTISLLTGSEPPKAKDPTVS
Sequence of ELF4 (Q99607 whole entry): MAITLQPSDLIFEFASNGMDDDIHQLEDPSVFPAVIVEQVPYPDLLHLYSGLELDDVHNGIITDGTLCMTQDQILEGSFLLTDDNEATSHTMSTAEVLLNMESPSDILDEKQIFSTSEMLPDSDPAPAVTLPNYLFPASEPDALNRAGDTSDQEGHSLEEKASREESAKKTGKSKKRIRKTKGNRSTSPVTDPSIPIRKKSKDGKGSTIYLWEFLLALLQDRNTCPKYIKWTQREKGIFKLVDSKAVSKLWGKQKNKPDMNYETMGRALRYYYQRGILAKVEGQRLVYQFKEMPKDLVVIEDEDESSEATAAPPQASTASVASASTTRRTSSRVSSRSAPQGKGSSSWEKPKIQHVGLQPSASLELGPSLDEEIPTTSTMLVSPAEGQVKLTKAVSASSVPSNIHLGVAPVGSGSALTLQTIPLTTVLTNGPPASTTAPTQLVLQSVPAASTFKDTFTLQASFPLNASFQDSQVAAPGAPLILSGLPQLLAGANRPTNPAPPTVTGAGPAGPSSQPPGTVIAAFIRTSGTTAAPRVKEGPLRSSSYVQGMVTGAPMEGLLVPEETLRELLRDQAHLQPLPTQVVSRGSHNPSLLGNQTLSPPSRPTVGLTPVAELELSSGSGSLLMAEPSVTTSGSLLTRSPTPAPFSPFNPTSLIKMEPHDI
Sequence of ETV5 (P41161 whole entry): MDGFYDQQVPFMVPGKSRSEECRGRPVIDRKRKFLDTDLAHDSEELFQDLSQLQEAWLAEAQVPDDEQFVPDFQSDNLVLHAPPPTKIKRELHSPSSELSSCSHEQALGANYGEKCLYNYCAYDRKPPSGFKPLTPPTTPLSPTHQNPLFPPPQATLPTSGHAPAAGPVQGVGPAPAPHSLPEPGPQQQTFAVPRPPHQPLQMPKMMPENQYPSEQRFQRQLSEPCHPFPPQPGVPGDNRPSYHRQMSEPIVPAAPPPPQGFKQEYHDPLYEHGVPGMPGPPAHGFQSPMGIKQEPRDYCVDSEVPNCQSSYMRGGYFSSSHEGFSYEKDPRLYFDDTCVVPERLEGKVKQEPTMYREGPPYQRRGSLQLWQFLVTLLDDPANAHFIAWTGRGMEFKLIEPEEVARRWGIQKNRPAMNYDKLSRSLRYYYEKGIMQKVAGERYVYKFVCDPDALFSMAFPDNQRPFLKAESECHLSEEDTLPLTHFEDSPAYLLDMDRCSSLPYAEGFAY
Sequence of ETV6 (P41212 whole entry): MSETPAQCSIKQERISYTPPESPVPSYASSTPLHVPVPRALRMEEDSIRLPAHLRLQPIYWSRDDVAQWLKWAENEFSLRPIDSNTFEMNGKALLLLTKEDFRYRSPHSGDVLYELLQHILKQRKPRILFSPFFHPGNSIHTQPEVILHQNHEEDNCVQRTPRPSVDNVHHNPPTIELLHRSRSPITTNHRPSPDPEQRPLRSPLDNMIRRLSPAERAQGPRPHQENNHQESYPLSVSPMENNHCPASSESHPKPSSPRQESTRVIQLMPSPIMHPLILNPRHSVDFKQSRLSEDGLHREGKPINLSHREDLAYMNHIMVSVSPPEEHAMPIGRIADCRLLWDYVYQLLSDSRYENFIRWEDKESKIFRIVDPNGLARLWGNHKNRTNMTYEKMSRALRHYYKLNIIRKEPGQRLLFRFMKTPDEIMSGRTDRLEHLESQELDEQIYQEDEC
Sequence of CRX (O43186 whole entry): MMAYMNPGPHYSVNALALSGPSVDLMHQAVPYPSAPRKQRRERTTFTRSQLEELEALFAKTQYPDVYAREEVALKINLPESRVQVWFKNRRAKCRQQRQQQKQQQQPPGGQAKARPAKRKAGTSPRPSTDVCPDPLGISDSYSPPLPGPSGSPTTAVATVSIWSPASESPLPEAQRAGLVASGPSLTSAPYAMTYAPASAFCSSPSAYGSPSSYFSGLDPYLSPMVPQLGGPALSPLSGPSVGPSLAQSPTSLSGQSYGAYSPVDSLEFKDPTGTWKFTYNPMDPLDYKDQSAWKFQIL
Sequence of ETV1 (P50549 whole entry): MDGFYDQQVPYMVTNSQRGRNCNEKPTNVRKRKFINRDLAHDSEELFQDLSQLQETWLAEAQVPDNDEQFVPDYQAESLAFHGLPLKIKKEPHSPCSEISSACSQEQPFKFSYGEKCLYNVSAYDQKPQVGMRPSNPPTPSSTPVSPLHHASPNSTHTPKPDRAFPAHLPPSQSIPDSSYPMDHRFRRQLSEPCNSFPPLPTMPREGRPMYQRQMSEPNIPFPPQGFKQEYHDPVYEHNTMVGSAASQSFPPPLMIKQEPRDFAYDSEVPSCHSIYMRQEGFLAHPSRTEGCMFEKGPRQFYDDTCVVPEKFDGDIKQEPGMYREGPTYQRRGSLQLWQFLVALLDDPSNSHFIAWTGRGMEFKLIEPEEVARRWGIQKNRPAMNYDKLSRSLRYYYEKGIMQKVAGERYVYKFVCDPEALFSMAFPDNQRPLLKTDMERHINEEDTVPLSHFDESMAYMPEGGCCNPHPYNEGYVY

With TCCCCT, the binding signal in assay [1] is 1.71 fold enrichment (6-mer frequency, TF over GST control); in assay [2], 1.72 fold enrichment (6-mer frequency, TF over GST control); in assay [3], 1.56 fold enrichment (6-mer frequency, TF over GST control); in [4], 1.88 fold enrichment (6-mer frequency, TF over GST control); in assay [5] it was 1.83 fold enrichment (6-mer frequency, TF over GST control); in assay [6], 1.55 fold enrichment (6-mer frequency, TF over GST control). The binding signal was 1.57 fold enrichment (6-mer frequency, TF over GST control) in [7]; 1.78 fold enrichment (6-mer frequency, TF over GST control) in [8]; 1.92 fold enrichment (6-mer frequency, TF over GST control) in [9]; 1.75 fold enrichment (6-mer frequency, TF over GST control) in [10]; 1.69 fold enrichment (6-mer frequency, TF over GST control) in assay [11]; 1.64 fold enrichment (6-mer frequency, TF over GST control) in [12]. Besides, the binding signal in assay [13] was 1.69 fold enrichment (6-mer frequency, TF over GST control); in assay [14], 1.54 fold enrichment (6-mer frequency, TF over GST control); in [15], 1.58 fold enrichment (6-mer frequency, TF over GST control); in assay [16] it was 1.76 fold enrichment (6-mer frequency, TF over GST control); in assay [17] it was 1.54 fold enrichment (6-mer frequency, TF over GST control); in assay [18], 1.65 fold enrichment (6-mer frequency, TF over GST control).

The record behind these values is paper PMC7862700, “An all-to-all approach to the identification of sequence-specific readers for epigenetic DNA modifications on cytosine”.
